We go through 84 molecules from article PMC4336329 (PLoS ONE, 2015).

Among all 310,000 compounds or so, about 2,200 (0.71%) showed an effect of 50% or more. The effect is printed as a negative number. The list comes from a sample in which strong results are over-represented; it also holds similar structures and randomly drawn compounds.

The target of this experiment is human ether-à-go-go-related gene (hERG) potassium channel (human, UniProt Q12809). The experiment is described as follows: primary screen, population patch clamp on CHO cells stably expressing hERG; higher = less effect of the substance.
human ether-à-go-go-related gene (hERG) potassium channel, sequence (Q12809 whole entry, looked up): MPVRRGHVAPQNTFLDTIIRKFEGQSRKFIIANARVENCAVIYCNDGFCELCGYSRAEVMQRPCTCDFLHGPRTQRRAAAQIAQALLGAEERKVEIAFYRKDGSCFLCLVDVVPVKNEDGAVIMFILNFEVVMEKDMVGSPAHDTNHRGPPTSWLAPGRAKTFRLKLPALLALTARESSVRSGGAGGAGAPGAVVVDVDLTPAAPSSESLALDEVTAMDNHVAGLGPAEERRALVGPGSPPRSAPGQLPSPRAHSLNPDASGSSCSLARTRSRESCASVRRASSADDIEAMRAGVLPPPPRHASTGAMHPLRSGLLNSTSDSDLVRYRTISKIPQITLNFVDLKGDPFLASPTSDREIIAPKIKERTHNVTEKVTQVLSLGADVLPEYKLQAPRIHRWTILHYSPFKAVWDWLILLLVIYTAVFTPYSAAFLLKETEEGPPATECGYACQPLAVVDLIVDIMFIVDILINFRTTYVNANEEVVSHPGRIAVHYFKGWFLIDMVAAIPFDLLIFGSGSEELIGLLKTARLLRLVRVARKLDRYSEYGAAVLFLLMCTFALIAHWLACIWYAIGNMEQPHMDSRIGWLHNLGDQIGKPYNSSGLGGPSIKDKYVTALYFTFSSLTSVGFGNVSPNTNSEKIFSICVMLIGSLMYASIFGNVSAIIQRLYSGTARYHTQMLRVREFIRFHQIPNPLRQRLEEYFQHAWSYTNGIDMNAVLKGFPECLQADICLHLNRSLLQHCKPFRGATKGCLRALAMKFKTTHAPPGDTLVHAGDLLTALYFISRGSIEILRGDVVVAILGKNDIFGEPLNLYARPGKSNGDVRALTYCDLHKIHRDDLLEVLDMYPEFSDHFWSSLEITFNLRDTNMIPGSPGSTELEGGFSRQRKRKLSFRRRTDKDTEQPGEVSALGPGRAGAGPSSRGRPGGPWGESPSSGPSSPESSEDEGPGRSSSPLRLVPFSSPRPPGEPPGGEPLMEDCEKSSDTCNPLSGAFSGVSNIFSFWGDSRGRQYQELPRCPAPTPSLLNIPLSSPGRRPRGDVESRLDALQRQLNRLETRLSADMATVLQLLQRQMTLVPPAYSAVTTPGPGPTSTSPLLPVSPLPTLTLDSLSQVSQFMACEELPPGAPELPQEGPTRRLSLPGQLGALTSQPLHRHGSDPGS
Turning to `CCOC(=O)Nc1ccc2c(c1)N(C(=O)CCN(C)C)c1ccccc1S2.Cl`, the “hERG current change (%, negative = inhibition) at 1uM” value is given as -5.69%.
The result for `Fc1ccc(CSc2nnc3ccc(-c4ccncc4)nn23)cc1` reads -61.2%; that for `O=C(CN1CCN(S(=O)(=O)c2ccc(Br)cc2)CC1)N/N=C/c1cccnc1`, -1.72%; that for `O=C(NC1CCN(CC(=O)N(c2ccccc2)c2ccccc2)CC1)c1ccc([N+](=O)[O-])cc1`, -78.6%.
Consider `CCCCCn1c(N2CCC(Cc3ccccc3)CC2)nc2c1c(=O)[nH]c(=O)n2C`, for which the “hERG current change (%, negative = inhibition) at 1uM” value is on record as 11.2%.
In the case of `CCC1CCCN1Cn1cnc2c([nH]c3ccccc32)c1=O` (stereo not drawn), the “hERG current change (%, negative = inhibition) at 1uM” value is reported as -45.7%.
To `CCOc1ccc(-c2nc(-c3ccccc3C)no2)cc1` belongs 10.9%; to `O=C(NCC1CCCN(Cc2cccc(C(F)(F)F)c2)C1)c1ccc(F)cc1` (stereo not drawn), -5.71%.
Take `COc1ccc(C(=O)N2CCN(C3CCC(c4ccccc4)CC3)CC2)cc1OC` (stereo not drawn): the “hERG current change (%, negative = inhibition) at 1uM” value is -60.4%.
With `COc1ccc(N2CCN(C(=O)c3ccccc3)CC2)c([N+](=O)[O-])c1`, the “hERG current change (%, negative = inhibition) at 1uM” value is -33.8%.
`Cc1ccc(C)c(S(=O)(=O)N2CCCOC2CNC(=O)C(=O)NC2CC2)c1` (stereo not drawn): the “hERG current change (%, negative = inhibition) at 1uM” value was 19.9%.
`Cc1ccc2nc3c(cc2c1)c(NC(=O)C(C)(C)C)nn3CC(C)C`: the “hERG current change (%, negative = inhibition) at 1uM” value was 7.75%.
In the case of `CCNC(=O)C1(c2ccccc2)CCCC1`, the “hERG current change (%, negative = inhibition) at 1uM” value is 5.42%.
`Cl.O=C(NCCN1CCCC1)c1ccc(Cl)cc1Cl`: the “hERG current change (%, negative = inhibition) at 1uM” value is 16.6%.
The result for `OC(CN1CCN(c2ccc(F)cc2)CC1)c1ccc(Cl)cc1` (stereo not drawn) reads 2.87%; that for `CCOc1ccccc1OCC(=O)O`, 12.1%.
To `CCCCn1c(NC(=O)c2ccc(Br)o2)c(C(=O)OCC)c2nc3ccccc3nc21` belongs -17.9%.
As to `Cc1ccc(C(=O)N/C(=C\c2ccc(C(C)C)cc2)C(=O)NCCCN2CCOCC2)cc1`, the “hERG current change (%, negative = inhibition) at 1uM” value was -61.4%.
Consider `COc1ccc(N2C(=O)C(Cl)=C(N3CCCC(C)C3)C2=O)cc1` (stereo not drawn), for which the “hERG current change (%, negative = inhibition) at 1uM” value is recorded as 9.04%.
For `COc1ccc(C(=O)C2CCCN(Cc3cn[nH]c3-c3ccccc3)C2)cc1OC` (stereo not drawn), the “hERG current change (%, negative = inhibition) at 1uM” value is reported as -75.4%.
The result for `CS(=O)(=O)NCc1nnc(SCc2c(F)cccc2Cl)o1` reads -1.52%; that for `O=C(Nc1cccc(NC(=O)c2ccc(Cl)cc2)n1)c1ccc(Cl)cc1`, 14.3%; that for `CCC1CN(C(=O)N2CCC(C(=O)NCCc3ccccc3)CC2)c2ccccc2O1` (stereo not drawn), 8.85%.
As to `CC(Nc1nc(N2CCN(CCO)CC2)nc2ccccc12)c1ccccc1` (stereo not drawn), the “hERG current change (%, negative = inhibition) at 1uM” value amounted to -25.9%.
Consider `O=C(Nc1ncnc2sc3c(c12)CCCCC3)c1ccc(F)cc1`, for which the “hERG current change (%, negative = inhibition) at 1uM” value is given as 14.2%.
On to `Cc1cccn2c(=O)c3cc(S(=O)(=O)c4ccc(Br)cc4)c(=N)n(C4CCCCC4)c3nc12`, for which the “hERG current change (%, negative = inhibition) at 1uM” value worked out at 26%.
Regarding `C=CCN(CC=C)CCOc1cc(C)ccc1[N+](=O)[O-].O=C(O)C(=O)O`, the “hERG current change (%, negative = inhibition) at 1uM” value is recorded as 6.69%.
Turning to `Cc1cccc(NC(=O)CN2CCN(C(=O)C(C)Oc3ccc(C#N)cc3)CC2)c1C` (stereo not drawn), the “hERG current change (%, negative = inhibition) at 1uM” value is on record as -54.7%.
With `O=C(CSc1nc2c(sc3ccccc32)c(=O)n1Cc1ccco1)NCC1CCCO1` (stereo not drawn), the “hERG current change (%, negative = inhibition) at 1uM” value was determined as -0.521%.
The result for `Cc1ccc(C(=O)N/C(=C\c2ccc(-c3ccccc3[N+](=O)[O-])o2)C(=O)NCCN(C)C)cc1` reads -29.7%.
For the molecule `Cn1c(SCC(=O)NCc2ccco2)nnc1-c1cccs1`, the “hERG current change (%, negative = inhibition) at 1uM” value is listed as 8.99%.
With `C[n+]1c2n(c3ccccc31)N=C(c1ccc(Br)cc1)CS2.[Br-]`, the “hERG current change (%, negative = inhibition) at 1uM” value is recorded as -53.1%.
For `COC(=O)c1ccc2nc(NC(=O)CN3C(=O)CCC3=O)sc2c1`, the “hERG current change (%, negative = inhibition) at 1uM” value was found to be 14.3%.
`CCOC(=O)C1CCCN(CC(=O)Nc2c(C(=O)OC)[nH]c3ccc(Br)cc23)C1` (stereo not drawn): the “hERG current change (%, negative = inhibition) at 1uM” value is -3.53%.
For the molecule `CCOC(=O)c1ccc(S(=O)(=O)N2CCN(CC(O)COc3cccc(C(C)=O)c3)CC2)cc1.O=C(O)C(=O)O` (stereo not drawn), the “hERG current change (%, negative = inhibition) at 1uM” value was found to be 10%.
The result for `Cc1cccc(OCC(=O)N2CCC3(CC2)CC(=O)c2ccccc2O3)c1` reads -6.58%.
Take `COc1ccc(N2CCN(C(C)C(=O)N(C)Cc3ccccc3)CC2)cc1` (stereo not drawn): the “hERG current change (%, negative = inhibition) at 1uM” value amounted to -10%.
On to `CC1(c2nnc(Cc3ccccc3)o2)CC(c2ccccc2[N+](=O)[O-])=NO1` (stereo not drawn), for which the “hERG current change (%, negative = inhibition) at 1uM” value is listed as 0.886%.
`O=C(CCCN1C(=O)/C(=C/c2ccccc2Cl)SC1=S)Nc1ccccn1`: the “hERG current change (%, negative = inhibition) at 1uM” value is 4.44%.
For the molecule `CN(C/C=C/c1ccccc1[N+](=O)[O-])Cc1ccccc1`, the “hERG current change (%, negative = inhibition) at 1uM” value stood at -8.37%.
As to `O=C(c1ccco1)N1CCN(CCOc2ccccc2)CC1`, the “hERG current change (%, negative = inhibition) at 1uM” value is on record as 10.3%.
For the molecule `CCOC(=O)C1CCN(C(=O)c2sc3nc(C)nc(N4CCC(C)CC4)c3c2C)CC1`, the “hERG current change (%, negative = inhibition) at 1uM” value is -1.96%.
The result for `Cc1nc(C)c(-c2csc(Nc3ccc(O)c(C(=O)O)c3)n2)s1` reads 13.6%; that for `Cl.OC(COC(c1ccc(Cl)cc1)c1ccc(Cl)cc1)CN1CCN(c2ccccn2)CC1` (stereo not drawn), -79.7%.
For `Cc1onc(-c2ccccc2)c1C(=O)OCc1nnc(-c2ccccc2)o1`, the “hERG current change (%, negative = inhibition) at 1uM” value was 5.73%.
Regarding `C=CCn1c(O)c(C(C)=NCCN2CCN(C(=S)NC)CC2)c(=O)[nH]c1=O`, the “hERG current change (%, negative = inhibition) at 1uM” value is 4.36%.
To `COc1cccc(C(=O)Nc2ccncc2)c1OC` belongs 9.58%; to `COc1ccc(CCNC(=O)c2cc3c(=O)n4ccccc4nc3n(C3CCCCC3)c2=N)cc1`, -67.6%.
`CCOC(=O)Cc1csc(NC(=O)/C=C\c2ccccc2Cl)n1`: the “hERG current change (%, negative = inhibition) at 1uM” value is recorded as 7.16%.
Turning to `O=C(Nc1ccc(N2CCN(C(=O)c3cccs3)CC2)cc1)c1ccco1`, the “hERG current change (%, negative = inhibition) at 1uM” value worked out at 17.4%.
Turning to `CC(C)Cn1c(N2CCN(C(=O)c3cccs3)CC2)nc2ccccc21`, the “hERG current change (%, negative = inhibition) at 1uM” value is given as -74.7%.
The result for `CCOC(=O)c1cnc2ccc(OC)cc2c1NCCN1CCOCC1` reads -13.3%.
Regarding `CCOc1cc(/C=N/NC(=O)c2cccnc2)ccc1OCC(N)=O`, the “hERG current change (%, negative = inhibition) at 1uM” value was 10.8%.
Consider `O=C(NC12CC3CC(CC(C3)C1)C2)c1ccc(-c2cccc(Cl)c2)o1`, for which the “hERG current change (%, negative = inhibition) at 1uM” value is 21.9%.
The result for `COCCN(C(=O)CSc1nnc(-c2ccco2)n1C)c1c(N)n(CC(C)C)c(=O)[nH]c1=O` reads 8.54%; that for `CCCCCn1c(CN2CCN(Cc3ccccc3)CC2)nc2c1c(=O)[nH]c(=O)n2C`, -72.5%; that for `Cc1ccc2c(CN3CCC(C)CC3)cc(=O)oc2c1`, -1.03%.
`Cc1ccc(/C(O)=C2\C(=O)C(=O)N(CCN(C)C)C2c2ccccc2F)cc1` (stereo not drawn): the “hERG current change (%, negative = inhibition) at 1uM” value is reported as -6.65%.
In the case of `CCN1CCN(C(CNS(=O)(=O)c2ccc(OC)c(C)c2)c2cccnc2)CC1` (stereo not drawn), the “hERG current change (%, negative = inhibition) at 1uM” value is -27.5%.
The result for `O=C(NCCN1CCN(S(=O)(=O)c2ccccc2)CC1)C(=O)Nc1ccc(F)cc1` reads 8.68%; that for `O=C(c1cnn2c(C(F)(F)F)cc(-c3ccco3)nc12)N1CCCc2ccccc21`, -1.81%.
In the case of `COc1ccccc1C(=O)Nc1ccnn1C1CCN(C/C=C/c2ccccc2)CC1`, the “hERG current change (%, negative = inhibition) at 1uM” value was -85.6%.
Take `CCCc1cc(NCCCN2CCOCC2)n2c(nc3ccccc32)c1C#N`: the “hERG current change (%, negative = inhibition) at 1uM” value was determined as -37%.
For the molecule `COC(=O)c1cc2ccsc2n1Cc1ccccc1F`, the “hERG current change (%, negative = inhibition) at 1uM” value is on record as -2.01%.
The result for `O=C(CN1CCN(S(=O)(=O)N2CCCCCC2)CC1)Nc1ccc(F)cc1` reads -75.1%.
Turning to `O=C(O)CCn1cc(/C=C/C(=O)c2ccc(Cl)cc2)c(-c2cccc(Br)c2)n1`, the “hERG current change (%, negative = inhibition) at 1uM” value is 14.7%.
In the case of `CCN(CC)CCCNC(=O)CNC(=O)c1nn(-c2ccc(OC)cc2)c(=O)c2ccccc12`, the “hERG current change (%, negative = inhibition) at 1uM” value is reported as 17.5%.
Consider `CS(=O)(=O)N(CC(=O)N1CCc2ccccc2C1)c1ccc(Br)cc1`, for which the “hERG current change (%, negative = inhibition) at 1uM” value is 13.4%.
Turning to `Br.CC(C)Cc1ccc(C2=CSC3=NCCN23)cc1`, the “hERG current change (%, negative = inhibition) at 1uM” value was -60.9%.
Turning to `CCN1CCCC1CN(Cc1cc2ccc(C)cc2[nH]c1=O)C(=S)Nc1ccc(F)cc1` (stereo not drawn), the “hERG current change (%, negative = inhibition) at 1uM” value is recorded as -70.6%.
Take `CCOc1ccc(C(=O)N2CCN(c3ccccc3)CC2)cc1OCC`: the “hERG current change (%, negative = inhibition) at 1uM” value is recorded as 1.55%.
In the case of `CC(=O)Nc1ccc(S(=O)(=O)Nc2ccc(S(=O)(=O)Nc3ncccn3)cc2)cc1`, the “hERG current change (%, negative = inhibition) at 1uM” value is 8.81%.
Turning to `CCCCCCCNC(=O)C1(CC2CC(c3ccc(Cl)cc3)=NO2)CCN(C(=O)OC(C)(C)C)CC1` (stereo not drawn), the “hERG current change (%, negative = inhibition) at 1uM” value was 18.9%.
As for `O=C(CN1CCN(C(=O)c2cncn2-c2ccccc2)CC1)Nc1ccccc1Cl`, the “hERG current change (%, negative = inhibition) at 1uM” value is -83.4%.
On to `CCn1c(SCc2nc(CC(=O)Nc3ccccc3OC)no2)nnc1-c1cccs1`, for which the “hERG current change (%, negative = inhibition) at 1uM” value is -19.1%.
Turning to `CC(C)(C)C(=O)Nc1scc(-c2ccc(-c3ccccc3)cc2)c1C(=O)O`, the “hERG current change (%, negative = inhibition) at 1uM” value turned out to be 21.8%.
As for `CCOC(=O)c1c(NC(=S)Nc2ccc(Cl)cc2)sc2c1CCN(C)C2`, the “hERG current change (%, negative = inhibition) at 1uM” value is -57.4%.
For the molecule `O=C(C1CCC(=O)N1Cc1cccnc1)N1CCN(c2ccc(F)cc2)CC1` (stereo not drawn), the “hERG current change (%, negative = inhibition) at 1uM” value worked out at 10.5%.
The result for `CCCCN(C(=O)c1ccc(C)c(S(=O)(=O)N2CCOCC2)c1)c1c(N)n(CCCC)c(=O)[nH]c1=O` reads 5.43%; that for `CC1CN(CC(=O)Nc2ccc([N+](=O)[O-])cc2Br)CC(C)O1` (stereo not drawn), 4.18%.
As to `Cn1c(=O)[nH]c(=O)c2c1nc(SCCN1CCOCC1)n2Cc1ccccc1`, the “hERG current change (%, negative = inhibition) at 1uM” value is -12%.
As for `CC(C)Cn1cc(C(=O)N2CCC3(CC2)OCCO3)c2c3ccccc3n(C)c2c1=O`, the “hERG current change (%, negative = inhibition) at 1uM” value is reported as -1.15%.
To `COc1ccccc1/C=C/C(=O)NCC(=O)N/N=C(\CCC(=O)O)c1ccccc1` belongs -2.9%; to `O=C(NC1CCCCCC1)c1ccc2nc3cc(Cl)ccc3c(=O)n2c1`, 4.2%.
